The full ranking holds about 33,000 sequences; the median of “E-score (-0.5 to 0.5)” is about -0.053, and the highest 2% start at about 0.37. This excerpt belongs to a sample that is enriched for the highest values.
molecular target: Hap1 (UniProt P0CE41); assay: PBM E-score (8-mer binding enrichment) (E-score (-0.5 to 0.5)); higher = stronger / more preferred TF binding; conditions: protein concentration: 200 nM; construct: GST-DNA-binding domain
Description: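 Universal 'all 10-mer' protein binding microarrays (Agilent AMADID 015681) probed with GST-tagged S. cerevisiae TFs (full-length or DBD) made by in vitro transcription/translation (PURExpress), about 100-200 nM. Bound TF was detected with fluorescent anti-GST. Each ungapped 8-mer (which stands for itself and its reverse complement) is scored by the PBM enrichment score (E-score), a modified Wilcoxon-Mann-Whitney statistic from -0.5 to +0.5, computed with the Universal PBM Analysis Suite. Scale: above 0.35 generally sequence-specific binding.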

Sequence of UniProt P0CE41 (P0CE41 whole entry, the tested form may be a part): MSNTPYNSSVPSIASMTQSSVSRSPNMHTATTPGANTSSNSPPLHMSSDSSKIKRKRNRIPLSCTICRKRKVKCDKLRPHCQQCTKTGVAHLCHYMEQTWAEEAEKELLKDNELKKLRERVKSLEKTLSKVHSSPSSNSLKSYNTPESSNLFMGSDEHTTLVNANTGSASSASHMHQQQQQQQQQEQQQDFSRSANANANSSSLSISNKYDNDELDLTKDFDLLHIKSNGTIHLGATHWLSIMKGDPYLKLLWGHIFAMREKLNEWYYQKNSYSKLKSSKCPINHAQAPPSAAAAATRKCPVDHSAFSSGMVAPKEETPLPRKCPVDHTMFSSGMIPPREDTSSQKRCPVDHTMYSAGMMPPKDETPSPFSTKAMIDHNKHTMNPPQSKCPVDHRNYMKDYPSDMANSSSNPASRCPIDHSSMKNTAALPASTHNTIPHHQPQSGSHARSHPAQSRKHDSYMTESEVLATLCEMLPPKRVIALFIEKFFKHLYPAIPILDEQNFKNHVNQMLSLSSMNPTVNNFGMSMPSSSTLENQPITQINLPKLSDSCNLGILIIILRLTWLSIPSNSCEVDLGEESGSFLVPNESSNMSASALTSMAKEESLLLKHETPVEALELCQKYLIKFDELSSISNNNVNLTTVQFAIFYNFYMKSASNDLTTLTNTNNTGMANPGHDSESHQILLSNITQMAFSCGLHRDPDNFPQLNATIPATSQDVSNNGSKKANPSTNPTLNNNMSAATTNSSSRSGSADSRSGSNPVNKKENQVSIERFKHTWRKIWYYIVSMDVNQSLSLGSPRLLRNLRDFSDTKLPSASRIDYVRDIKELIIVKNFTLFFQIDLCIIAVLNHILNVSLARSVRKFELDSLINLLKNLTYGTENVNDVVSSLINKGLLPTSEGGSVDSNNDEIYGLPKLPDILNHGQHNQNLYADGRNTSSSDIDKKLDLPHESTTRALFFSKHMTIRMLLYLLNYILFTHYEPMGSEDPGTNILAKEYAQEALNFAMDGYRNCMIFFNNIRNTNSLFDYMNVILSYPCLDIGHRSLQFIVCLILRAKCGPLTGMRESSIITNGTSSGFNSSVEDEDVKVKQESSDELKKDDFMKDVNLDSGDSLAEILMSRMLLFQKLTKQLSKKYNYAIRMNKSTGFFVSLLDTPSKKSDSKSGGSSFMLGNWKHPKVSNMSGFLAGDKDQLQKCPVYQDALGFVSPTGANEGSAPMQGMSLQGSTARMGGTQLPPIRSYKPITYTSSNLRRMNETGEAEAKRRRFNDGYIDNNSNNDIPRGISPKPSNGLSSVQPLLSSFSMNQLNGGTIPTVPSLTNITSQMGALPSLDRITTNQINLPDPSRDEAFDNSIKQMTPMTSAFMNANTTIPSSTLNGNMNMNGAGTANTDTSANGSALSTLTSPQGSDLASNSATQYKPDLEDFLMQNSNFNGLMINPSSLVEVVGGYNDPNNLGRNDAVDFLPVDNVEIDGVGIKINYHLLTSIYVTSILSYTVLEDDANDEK

Sequence	PBM E-score
CTCTCATC	-0.159
AGTGCTAA	0.0956
AGTCCGGC	0.389
AGCGGAAC	0.243
ACGATCGG	0.258
ATCGGGTG	0.37
CCGGGAAA	0.338
ATCCCCGG	0.426
CTACGATA	-0.179
GGGCTACA	-0.0843
CCGGACCA	0.372
ATTGGTTA	-0.094
AAATCGGG	0.246
AAACCCGT	0.361
ACAAGAGC	-0.109
AGGCATTA	-0.08
CATCTTTC	-0.224
TCGGATAA	0.374
ACCGAACA	0.265
GGGACTAA	0.0852
TCCGAGCA	0.402
AATCCGGC	0.37
CCTTAGGC	-0.184

Sequence	PBM E-score
GTGCGGAA	0.159
GGCCAGCA	-0.0771
AGCCCGAA	0.3
AACACCTG	-0.0827
GTGCCGTA	0.1
AAACTGCC	-0.0803
AAACGCCC	0.263
ACTGGACA	-0.00994
AAACTACG	0.118
CCGGAGTC	0.356
GGTCCCGA	0.231
GAAACGTC	-0.0511
AGGTTATA	-0.0688
AATGCCGG	0.384
AACGATAC	-0.2
CTCTGGCA	-0.217
CAGTCCGA	0.366
CACCATCC	0.0474
ATCGGCCG	0.443
CGGATCTC	0.279
GCGTTGCA	0.0308
AGCGGGAA	0.207
CTGGCTTC	-0.194

Sequence	PBM E-score
CACTCGGG	0.159
GGTCCGGA	0.44
ACCGATGA	0.223
ATCCGCAC	0.21
ACGGATGA	0.228
AATGATCA	-0.179
CCCGGGGC	0.33
AGTTGATG	-0.292
AAGGCCGC	0.135
GGCCGAGA	0.401
CATGAGGA	-0.0511
CTTCGGAC	0.406
GAACTGTA	-0.00641
AACTCCGA	0.474
GCCTGAAC	-0.0686
GACGGTAC	0.142
CACTCGGC	0.374
GCCACTAC	-0.042
GCGGCGGA	0.382
CGCACACA	-0.0394
CAATTCGG	0.267
AGTTTCCA	-0.133
GGGATTTA	0.327

Sequence	PBM E-score
CTTTCGGC	0.348
CCCCTCCC	-0.00587
CGGCATTA	0.459
AAGCCTAA	-0.0872
AACAAAGC	-0.0164
CCGGGGCG	0.322
ATCGCCCC	-0.0327
AGCTTAGA	-0.00759
ACGAGCGG	0.161
GGCGGAAA	0.29
ATGTACTA	-0.14
AATCAAAG	-0.129
ACCGGGCC	0.373
GACGCACC	-0.118
AGCTTTGG	-0.135
CCGGATTA	0.383
GAACCGGC	0.239
CTTCCGTA	0.262
AAGTCTGA	-0.412
ATATTTCG	0.235
GCGGGAAC	0.212
ACTCATCG	-0.0326
CCGATAGG	0.438

Sequence	PBM E-score
AGTCGGAC	0.318
CCTTGGAG	-0.109
CACCGGTA	0.376
ATCCGAAT	0.403
ATTGGTGA	-0.281
AGCGGAGA	0.276
CAGCTCCG	0.299
ACTAAAGG	-0.181
ACGCGAAA	-0.00838
CCTCTAAG	-0.337
CGAAAAAC	0.169
GTCGGATA	0.339
TACCGGCA	0.353
CGGATGTA	0.427
AGATCGGA	0.376
CTGGCGGA	-0.0445
TACCGATA	0.378
AACGAAGG	-0.308
TACGGACA	0.291
